Compound activity (PubChem)
PAX8 inh HTS: inhibitors of PAX8 transcriptional activity in RMG-I cells. RMG-I TPO-luciferase reporter, SteadyGlo, 24 h. inhibition, % at 12.6 µM. hit rate 1.2% among 360,000. AID 652154;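 active = mean replicate inhibition at least 60% with every replicate also reaching 60%; inconclusive = only one of the two criteria is met; inactive = mean below 60% and not all replicates reaching 60%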;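 note: luciferase light reporting Pax8 driven TPO promoter activity; plate controls were median of neutral control wells for no effect and mitoxantrone controls for full effect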
Shn3 inh set2: reduces Shn3 3'UTR luciferase signal in osteoblasts. hit rate 0.52% among 360,000. inhibition, % at 12.5 µM. Clone20 osteoblast Shn3 3'UTR firefly luciferase, 24 h;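 active = mean inhibition of at least 75% with every replicate also reaching 75%; inconclusive = mean inhibition at least 75% but some replicate below; inactive = mean inhibition below 75%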;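 note: 0% = median of neutral control wells and 100% = pilot-screen positive control compound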
EWS-Fli block: inhibitors of EWS/Fli oncoprotein transcriptional activity. A673 NR0B1-luciferase reporter, viability-normalised. inhibition, % at 12.6 µM. hit rate 0.67% among 350,000;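 active = mean inhibition of at least 50% after viability correction, with every replicate also passing that limit; inconclusive = mean reaches 50% but only one of two replicates passes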;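 note: firefly luciferase signal divided by Alamar Blue viability fluorescence both relative to DMSO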
LGR2 antag: Drosophila LGR2 receptor signaling inhibition. AID 720647. HEK293 LGR2, CRE-luciferase, bursicon-stimulated, 4 h. inhibition, % at 9.99 µM. hit rate 0.35% among 380,000;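 active = drop in luminescence signal, shown as inhibition above about 50% in the replicate tests, limit read from the data, passing the limit was not always enough; inconclusive = probably only some replicates passing the limit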;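 note: agonist challenge used bursicon conditioned medium at about half maximal strength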
LMP1 NFkB inh: inhibitors of Epstein-Barr LMP1-induced NF-kappaB reporter; LMP1-induced NF-kappaB luciferase reporter cells, luminescence; inhibition, % at 12.5 µM; hit rate 0.69% among 350,000; in the data active = inhibition above about 41%; inconclusive = no clear call, values can overlap the other calls;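 note: 0% = neutral control wells and 100% = reference inhibitor control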
MITF TRPM1 inh: reduces MITF-dependent TRPM1 promoter luciferase signal; SK-MEL-5 TRPM1 promoter luciferase, 24 h; AID 488899; inhibition, % at 12.5 µM; hit rate 0.83% among 330,000;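 active = mean inhibition across replicates of 60% or more, whatever share of single replicates reaches that level; inconclusive = some that reach 60%, reason not given; inactive = mean inhibition across replicates below 60%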
* hit, by the source's call. Hits are enriched below; roughly 2.2% of the tested compounds scored in any of these assays.

Screening COc1ccc(NC(=O)N[C@H]2C=C[C@@H](CC(=O)NC3CCCCC3)O[C@H]2CO)cc1 returned PAX8 inh HTS 1, EWS-Fli block -3 and LGR2 antag 12.
Screening O=C(Nc1ccc(C(F)(F)F)cc1)Nc1ccc2c(c1)[C@H]1C[C@H](CC(=O)N3CCc4ccccc4C3)O[C@@H](CO)[C@H]1O2 returned PAX8 inh HTS 43, EWS-Fli block -2 and LGR2 antag 14.
For C[C@@H]1CN([C@H](C)CO)C(=O)c2cc(NS(=O)(=O)c3ccc(F)cc3)ccc2O[C@@H](C)CCCCO[C@@H]1CN(C)S(=O)(=O)c1ccc(F)cc1 the results were PAX8 inh HTS 48, EWS-Fli block 7 and LGR2 antag 11.
C=CCn1c(-c2ccc(OC)cc2)csc1=Nc1c(C)n(C)n(-c2ccccc2)c1=O was read as Shn3 inh set2 23, LMP1 NFkB inh 42* and MITF TRPM1 inh 23.
O=C(Nc1cccc([N+](=O)[O-])c1)c1cc2ccccc2cc1O was read as PAX8 inh HTS 78*, Shn3 inh set2 31, EWS-Fli block -12, LGR2 antag -23, LMP1 NFkB inh 23 and MITF TRPM1 inh 53.
Cc1cc(C)nc(/N=C(\N)Nc2cccc(OCc3ccccc3)c2)n1 was read as PAX8 inh HTS 36, Shn3 inh set2 46, EWS-Fli block 53*, LGR2 antag 34, LMP1 NFkB inh -3 and MITF TRPM1 inh 13.
Screening O=C(NCCc1c[nH]c2ccccc12)OCCCCOC(=O)NCCc1c[nH]c2ccccc12 returned PAX8 inh HTS 47, Shn3 inh set2 51, EWS-Fli block 30, LGR2 antag 84*, LMP1 NFkB inh -6 and MITF TRPM1 inh 9.
For Clc1cccc(-c2nc(-c3ccccn3)no2)c1 the results were PAX8 inh HTS 35, Shn3 inh set2 52, LMP1 NFkB inh 51* and MITF TRPM1 inh 64*.
CC1(C)CC[C@]2(C(=O)n3ccnc3)CC[C@]3(C)[C@H](C(=O)C=C4[C@@]5(C)C=C(C#N)C(=O)C(C)(C)[C@@H]5CC[C@]43C)[C@@H]2C1 was read as PAX8 inh HTS 39, Shn3 inh set2 94*, EWS-Fli block 76*, LGR2 antag 9, LMP1 NFkB inh 90* and MITF TRPM1 inh 94*.
For OC[C@@H]1[C@H](c2ccc(C#Cc3ccccc3)cc2)[C@H]2CN(CC3CCOCC3)CCCCN12 the results were PAX8 inh HTS -31, EWS-Fli block -18 and LGR2 antag 2.
`C[C@@H]1CN([C@@H](C)CO)C(=O)Cc2cc(NC(=O)Cc3ccccc3)ccc2O[C@H]1CN(C)Cc1ccc(C(F)(F)F)cc1` gave PAX8 inh HTS 70* and LGR2 antag 20.
For O=[N+]([O-])c1c(Nc2ccccn2)cc(Cl)c2nonc12 the results were PAX8 inh HTS 27, Shn3 inh set2 95*, EWS-Fli block 45, LMP1 NFkB inh 54* and MITF TRPM1 inh 76*.
For CC(C)C[C@@H](CN1CCC[C@H]1CN1C(=O)C(=O)NC[C@@H]1Cc1ccccc1)N1C[C@H](Cc2ccccc2)N(CC2CCCCCC2)C(=O)C1=O the results were PAX8 inh HTS 65*, EWS-Fli block 17 and LGR2 antag inconclusive.
`CC1(C)CC(=O)C=C(C#CC2(O)CCCCC2)C1` gave PAX8 inh HTS 109*, Shn3 inh set2 47, EWS-Fli block 11, LGR2 antag 15 and LMP1 NFkB inh -6.
For COc1ccc(CCN2C(=O)c3cccc4c(C(=O)N5CCCCC5)ccc(c34)C2=O)cc1OC the results were PAX8 inh HTS 12, Shn3 inh set2 48, EWS-Fli block 11, LGR2 antag 102*, LMP1 NFkB inh 10 and MITF TRPM1 inh 49.
COc1ccc(S(=O)(=O)N2CCOCC2)cc1NC(=O)COC(=O)CC1CC2CCC1C2 (stereo unspecified) was read as PAX8 inh HTS 1, Shn3 inh set2 87*, EWS-Fli block 11, LGR2 antag -4, LMP1 NFkB inh -9 and MITF TRPM1 inh 13.
COc1cc(NC(=O)c2nccnc2N)cc(C(=O)Nc2cccc(C(F)(F)F)c2)c1 was read as PAX8 inh HTS 76*, Shn3 inh set2 2, EWS-Fli block 23, LGR2 antag -4, LMP1 NFkB inh -34 and MITF TRPM1 inh 22.
For O=[N+]([O-])c1cc2no[n+]([O-])c2cc1N1CCCCC1 the results were PAX8 inh HTS 15, Shn3 inh set2 -23, EWS-Fli block -3, LGR2 antag 7, LMP1 NFkB inh -76 and MITF TRPM1 inh 80*.
CCOC(=O)c1ccc(NC(=O)CSc2nc(N3CCOCC3)nc(N3CCOCC3)n2)cc1 was read as PAX8 inh HTS -1, Shn3 inh set2 16, EWS-Fli block 1, LGR2 antag 8, LMP1 NFkB inh 66* and MITF TRPM1 inh 24.
For CCCC#Cc1cnc2c(c1)C(=O)N([C@@H](C)CO)C[C@@H](C)[C@H](CN(C)S(=O)(=O)c1cn(C)cn1)O2 the results were PAX8 inh HTS -21, EWS-Fli block 5 and LGR2 antag -1.
`O=C1ON=C(c2ccccc2)/C1=C/c1ccc(OS(=O)(=O)c2ccccc2)cc1` gave PAX8 inh HTS 108*, Shn3 inh set2 -29, EWS-Fli block -6, LGR2 antag -13, LMP1 NFkB inh 2 and MITF TRPM1 inh -9.
Screening CCCNC(=O)N1CCC2(CC1)CN(C(=O)CN1CCOCC1)[C@@H](CO)c1[nH]c3cc(OC)ccc3c12 returned EWS-Fli block -6 and LGR2 antag 11.
For CCOCCOC(=O)c1[nH]c2c(c1C)C(=O)CC(c1cc(OC)c(OC)c(OC)c1)C2 (stereo unspecified) the results were PAX8 inh HTS 24, Shn3 inh set2 31, EWS-Fli block 12, LGR2 antag 15, LMP1 NFkB inh 28 and MITF TRPM1 inh 10.
Fc1ccc2[nH]c3c(N4CCc5ccccc5C4)ncnc3c2c1 was read as PAX8 inh HTS 9, Shn3 inh set2 87*, EWS-Fli block 13 and LGR2 antag 16.
COC(=O)/C=C/C(=O)Nc1cccc(C(F)(F)F)c1 was read as PAX8 inh HTS 31, Shn3 inh set2 22, EWS-Fli block 6, LGR2 antag 1, LMP1 NFkB inh 43* and MITF TRPM1 inh -8.
Screening C[C@@H]1CCCCO[C@@H](CN(C)C(=O)c2ccccc2)[C@@H](C)CN([C@@H](C)CO)C(=O)c2cc(NC(=O)Nc3ccc(C(F)(F)F)cc3)ccc2O1 returned PAX8 inh HTS 86*, EWS-Fli block -5 and LGR2 antag -9.
Screening CO[C@H]1CN(C)C(=O)c2cc(NC(=O)C3CCOCC3)ccc2OC[C@@H](C)N(C(C)=O)C[C@H]1C returned PAX8 inh HTS -1, EWS-Fli block 1 and LGR2 antag -3.
